The list is not random: actives were taken first. Their share in the collection is about 3.5%.
FBW7 act: FBW7 E3 ligase activators, primary screen, biochemical, AlphaScreen, human. 0.13% of 650,000 active. F-box/WD repeat-containing protein 7 (Homo sapiens), Q969H0. normalized activity (activation), % at 26.1 µM. AlphaScreen FBW7–phospho-cyclin E peptide binding, activator screen; in the data active means normalized activity above about 1.9%;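 further: purified mutant Fbw7 with reduced substrate affinity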
GPR151 ag: activators of human GPR151, primary screen, cell-based, PathHunter beta-arrestin, luminescence. G-protein coupled receptor 151 (Homo sapiens), Q8TDV0. PathHunter beta-arrestin GPR151 cells. activation, % at 11.2 µM. 1% of 650,000 active. AID 1508602, 2020; in the data active means activation above about 4.9%;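 further: 0% = median of compound wells and 100% = cells with positive control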
TEAD-YAP block: TEAD-YAP interaction inhibition, primary screen, TEAD-YAP interaction inhibitor project, luminescence, HEK-TIYL cells | TEAD-Gal4/YAP UAS-luciferase luminescence | inhibition, % at 9.12 µM | 1.4% of 640,000 active | AID 1259422, 2018; in the data active means inhibition above about 32%;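 further: 0% = median of test compound wells and 100% = reference inhibitor wells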
MITF inh: MITF inhibitors, primary screen, biochemical, AlphaScreen, human; Microphthalmia-associated transcription factor (Homo sapiens), O75030; AlphaScreen MITF homodimerization, bead proximity signal; inhibition, % at 2.6 µM; 0.91% of 650,000 active; in the data active means inhibition above about 50%;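 further: 0% = vehicle wells with protein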
Target sequence (O75030 whole entry, looked up): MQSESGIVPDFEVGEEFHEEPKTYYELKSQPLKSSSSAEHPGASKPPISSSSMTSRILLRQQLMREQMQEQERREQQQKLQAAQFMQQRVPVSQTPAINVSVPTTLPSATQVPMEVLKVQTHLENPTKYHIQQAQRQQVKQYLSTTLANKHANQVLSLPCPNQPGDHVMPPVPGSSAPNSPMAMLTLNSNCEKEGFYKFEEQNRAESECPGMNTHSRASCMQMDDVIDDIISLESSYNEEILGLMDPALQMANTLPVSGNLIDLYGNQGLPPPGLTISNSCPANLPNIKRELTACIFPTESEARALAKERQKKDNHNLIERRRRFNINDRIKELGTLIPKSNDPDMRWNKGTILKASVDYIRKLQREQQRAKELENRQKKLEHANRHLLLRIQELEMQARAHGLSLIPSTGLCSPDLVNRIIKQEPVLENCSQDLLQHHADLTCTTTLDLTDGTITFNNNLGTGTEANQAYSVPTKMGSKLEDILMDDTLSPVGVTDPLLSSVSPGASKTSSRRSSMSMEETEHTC
* marks the source's active call; other numbers are inactive results.

SMILES	FBW7 act	GPR151 ag	TEAD-YAP block	MITF inh
O=C(Nc1ccc(N2CCCCC2)cc1)c1ccccc1F	0	-7	70*	8
CSc1ccccc1-c1ccc(OCCN(C)C)nc1	0	0	-2	19
Cc1ccc(/C=N/NC(=O)c2cc(-c3ccccc3)n[nH]2)c(O)c1	0	-1	9	-48
Cc1ccc(CNC2CCN(Cc3ccccc3)CC2)o1	0	0	1	23
O=C(CN1C(=O)/C(=C\c2ccccc2Br)Oc2ccccc21)NC1CCCC1	0	0	57*	8
CCOc1ccc(/C=N/NC(=O)/C(=C/c2ccccc2O)NC(=O)c2ccccc2)cc1	0	-8	88*	31
CCCOc1ccccc1C1C2=C(CCCC2=O)N(C)C2=C1C(=O)CCC2	3.0*	0	8	3
CCC(C)(C)NC(=O)C(c1ccc(C)o1)N(C(=O)Cn1nnc2ccccc21)C1CC1 (configuration not stated)	0	0	5	-3
CCOc1cc(C(=O)N2CCCC2)cc(Br)c1OC	0	1	-4	-24
CN1CCN(C(=O)c2ccc(-c3nc(C(=O)Nc4ccc(Oc5ccccc5)cc4)cs3)cc2)CC1	1	3	44*	14
COc1ccccc1Nc1nc(-c2cc3ccccc3oc2=O)cs1	1	0	43*	13
O=C(CSc1cccc2cccnc12)OCC(=O)c1ccc(F)cc1	0	1	6	5
CC(C)Oc1ccc(/C=N/NC(=O)C(=O)NC2CCCCC2)cc1	0	1	-6	-9
O=C(O[C@@H]1Cc2c(O)cc(O)cc2O[C@@H]1c1ccc(O)c(O)c1)c1cc(O)c(O)c(O)c1	0	0	0	83*
Cc1ccc(-c2cn3ccccc3n2)cc1C	0	-8	59*	6
Cc1cc(=O)n2nc(N3CCCC(C(=O)N4CCN(c5ccccc5)CC4)C3)sc2n1 (configuration not stated)	0	0	2	10
Cc1ccccc1C(=O)Nc1ccccc1NC(=O)C1CCC1	0	-1	-33	6
c1ccc(-n2cnc3c(NC4CC4)nc(N4CCOCC4)nc32)cc1	0	1	52*	-1
CCN1C/C(=C\c2cccn2C)C(=O)/C(=C/c2cccn2C)C1	0	1	1	11
N#Cc1c(NC(=O)CCc2ccccc2)sc2c1CCC2	0	1	39*	-5
O=C(N/N=C/c1c[nH]c2ccccc12)/C(=C/c1ccccc1O)NC(=O)c1ccccc1	0	-8	86*	20
CCC(=O)NC(c1ccccc1OC)c1cc([N+](=O)[O-])c2cccnc2c1O (configuration not stated)	-1	1	-12	98*
NC(=O)c1ccccc1NC(=O)c1ncoc1-c1ccccc1C(F)(F)F	0	-2	49*	0
Cn1cc(/C=C2/NC(=O)N(c3cccc(Cl)c3)C2=O)c2ccccc21	0	2	50*	10
Cc1cccc(NS(=O)(=O)c2ccc(NC(=O)c3ccc([N+](=O)[O-])cc3)cc2)c1	0	3	35*	-7
SMILES	FBW7 act	GPR151 ag	TEAD-YAP block	MITF inh
COc1ccccc1NC(=O)c1ccccc1NC(=O)c1cc(OC)c(OC)c(OC)c1	0	1	55*	4
Cc1ccc(-c2nn3c(C(=S)Nc4ccc(Cl)cc4)c(-c4ccc(Cl)cc4)c4c3n2CCCC4)cc1	0	1	-1	7
CC(C)[C@H]1NC(=O)[C@H]2CN(C(=O)c3cc(F)ccc3F)CCN2C1=O	0	1	-4	9
CC1(C)CC(=O)C2=C(C1)Nc1ccccc1N1C(=O)c3ccccc3C21 (configuration not stated)	0	0	-16	-5
COc1cc(OC)cc(C(=O)Nc2c(C(=O)Nc3ccccc3OC)oc3ccccc23)c1	0	0	6	6
CN(C)c1ccc(-c2nc3ccccc3[nH]2)cc1	0	-10	96*	21
CC(=O)c1ccc(N2CCN(C(=O)c3ccc4c(c3)OCO4)CC2)cc1	0	0	-8	-11
COc1ccc(C2C(C#N)=C(N)N(c3sc4c(c3C#N)CCCCC4)C3=C2C(=O)CCC3)cc1 (configuration not stated)	0	-1	3	-14
N#Cc1c(NC(=O)C2CC2c2ccccc2)sc2c1CCC2 (configuration not stated)	0	3	43*	-16
Cc1ccc(S(=O)(=O)Nc2ccccc2/C=N/n2cnnc2)cc1	0	2	51*	11
CCOc1cc(C(=O)NCc2n[nH]c(=S)n2-c2cccc(C)c2)cc(OCC)c1OCC	0	-1	1	-4
O=C(c1ccc2cncc(-c3ccccc3)c2n1)N1CCCCC1	-1	-1	50*	-16
CC(C)CCN1CCc2nnc(-c3ccccc3)n2CC1	0	1	-2	-17
CS(=O)(=O)c1ccc(Sc2nc3ccccc3s2)c([N+](=O)[O-])c1	0	0	64*	5
CCOC(=O)C(NC(=O)c1ccccc1)(Nc1ccc(Cl)cn1)C(F)(F)F (configuration not stated)	0	-1	-6	5
O=C(CN1C(=O)c2ccccc2S1(=O)=O)c1ccccc1	1	-1	54*	11
COc1ccc(C)cc1NC(=O)c1sc2nc3n(c(=O)c2c1C)CCCC3	0	2	0	-1
O=C(Oc1cccc2ccccc12)N1CCN2C(=O)[C@@H]3CSCN3C(=O)[C@H]2C1	0	0	35*	-16
c1ccc2nc(-c3nc4ccccc4o3)ccc2c1	0	-10	77*	0
Cc1ccccc1-n1ncc(C(C)NC(=O)c2cc(C(C)C)nc(N)n2)c1C (configuration not stated)	0	0	26	2
O=C(/C=C/c1ccccc1)Nc1nnc(-c2ccc(F)cc2)o1	0	0	8	-14
O=C(Nc1nc(-c2cc([N+](=O)[O-])cs2)cs1)c1ccc(S(=O)(=O)N2CCc3ccccc32)cc1	0	1	9	-3
CC(C)N(CCNc1nc(Nc2ccccn2)nc2c1ncn2C(C)C)C(C)C	0	0	43*	-1
Cc1nc2sccn2c1C(=O)Nc1cccc(OC(F)(F)F)c1	1.9*	0	-5	18
Oc1ccc(Br)cc1CN1CCN(Cc2cccnc2)CC1	0	-1	5	67*
COC(=O)C1=C(C)NC2=C(C(=O)CC(c3ccccc3)C2)C1c1cc(OC)ccc1OC (configuration not stated)	0	2	33*	3
O=C(NCCNC(=O)c1ccccc1Br)c1ccccc1Br	0	-1	-4	-18
COc1c([N+](=O)[O-])c(=O)oc2ccc([N+](=O)[O-])cc12	0	-2	-2	7
Cc1ccc2c(c1)sc(=NC(=O)c1ccc(S(=O)(=O)N3CC(C)CC(C)C3)cc1)n2C (configuration not stated)	0	-1	-1	21

Bioassay records from PubChem.
